The record followed here is PubChem BioAssay (EPA / NIEHS).

Structures are written as SMILES. Results filed as inconclusive are left out. Active and inactive are the calls of the source. How the source made its calls: active means hit-call score of the fitted dose curve at least 0.9, where 1 is the maximum; inconclusive means response in the unintended direction; inactive means score below 0.9.

Read-out in the assay: ABC Transporter (ABCB1), ABCB1 (gene 5243)
Description: CLD_ABCB1_6hr: CellzDirect (CLD) Gene Expression Assay for ABC Transporter (ABCB1) at 6 hours (AID 2283659).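 Further: hits raise ABCB1 transcript above the DMSO vehicle baseline.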 On the procedure: CLD_6hr is a cell-based, multiplexed-readout assay that uses hepatocyte, a human liver primary cell, with measurements taken at 6 hours after chemical dosing in a 96-well plate.CLD_ABCB1_6hr is one of 16 assay component(s) measured or calculated from the CLD_6hr assay. It is designed to make measurements of mRNA induction, a form of inducible reporter, as detected with chemiluminescence signals by Quantitative Nuclease Protection Assay (qNPA) technology.Data from the assay component CLD_ABCB1_6hr was analyzed at the endpoint, CLD_ABCB1_6hr, in the positive analysis fitting direction relative to DMSO as the negative control and baseline of activity. Using a type of inducible reporter, gain-of-signal activity can be used to understand changes in the reporter gene as they relate to the gene ABCB1. Furthermore, this assay endpoint can be referred to as a primary readout. To generalize the intended target to other relatable targets, this assay endpoint is annotated to the transporter intended target family, where subfamily is ABC transporter.
Human hepatocyte cultures were treated daily for two consecutive days with fresh dosing solutions containing appropriate concentrations of the 320 ToxCast chemicals (chemical identities were blinded to CellzDirect and other ToxCast collaborators), vehicle control (0.2% DMSO), and positive control inducers as summarized in Table 1. Due to the large number of treatment groups and chemicals examined, the ToxCast chemicals were divided into two groups (spanning two independent cultures of hepatocytes from separate donor preparations (Hu778: ToxCast plates 1 and 2; Hu776: ToxCast plates 3 and 4). Each preparation of human hepatocyte cultures was treated with respective vehicle control, medium only control, set of six positive controls/reference chemicals for the five hepatic receptor pathways, and a subset of eight of the ToxCast chemicals (indoxacarb, pyrithiobac-sodium, norflurazon, cyhalofop-butyl, methomyl, thiram, acetochlor, and propiconazole). These replicate data, coupled with internal replicates designed within the blinded ToxCast chemical library, provided additional data to evaluate interindividual differences between hepatocyte preparations and their potential impact on chemical profiles.Cell morphology and integrity were evaluated using phase-contrast microscopy as an indicator of hepatocyte cell health (Tyson & Green, 1987). Cultures for each treatment group (i.e., media, vehicle [0.2% DMSO], positive control inducers [multiple concentrations], and the ToxCast chemicals [multiple concentrations]) were observed and cell morphology was assessed relative to vehicle control cultures at each harvest time point (0, 6, 24, or 48 h). […] Images were evaluated at the conclusion of the study to assess changes in cell integrity and account for the effects of chemical exposure on uncharacteristic changes in concentration-dependent gene expression profiles. The results from these determinations of apparent cytotoxicity were annotated (yes/no) alongside the corresponding qNPA data for reference.At the conclusion of each treatment period, hepatocyte cultures (96-well) were washed with 1 volume of HBSS, lysed by addition of 25 ul ArrayPlate lysis buffer (HTG, Tucson, AZ), and 70 ul/well of Denaturation Oil, denatured by incubation at 95C for 10 min, and frozen at approximately -70C until analysis by nuclease protection assay (qNPA) (Roberts et al., 2007). For qNPA analysis, cell lysates were thawed at 50C for approximately 30 min, qNPA probes were added, and samples were incubated at 95C for 10 min to begin the detection process by denaturing the target RNA, dissociating the duplexes and secondary structure hybridization. At the conclusion of the hybridization period, S1 nuclease reagent was added to each sample to digest all nonprotected nucleotides at 50C for 60-90 min. […]
On to `CNC(=O)Oc1ccccc1OC(C)C`, for which the compound was called inactive. For `O=C1c2ccccc2C(=O)N1SC(Cl)(Cl)Cl`, the compound was called inactive. As to `Oc1cc(Cl)ccc1Oc1ccc(Cl)cc1Cl`, the compound was classed as inactive. In the case of `CCOCN(C(=O)CCl)c1c(C)cccc1CC`, the compound was classed as inactive. Under `OCCOc1ccccc1` stands “inactive”; under `CCOC1Oc2ccc(OS(C)(=O)=O)cc2C1(C)C` (stereo not given), “inactive”. Regarding `C#CCN1C(=O)COc2cc(F)c(N3C(=O)C4=C(CCCC4)C3=O)cc21`, the call was inactive. The value for `CCc1ccc(C(=O)NN(C(=O)c2cc(C)cc(C)c2)C(C)(C)C)cc1` was “inactive”; that for `Cc1[nH]c(=O)n(C(C)(C)C)c(=O)c1Cl` was “inactive”; that for `COC(=O)c1ccccc1S(=O)(=O)NC(=O)Nc1nc(C)nc(OC)n1` was “inactive”.

Consider `O=[N+]([O-])c1c(Cl)c(Cl)c(Cl)c(Cl)c1Cl`, for which the call was inactive.

As for `CCC(C)(NC(=O)c1cc(Cl)c(C)c(Cl)c1)C(=O)CCl` (stereo not given), the result was inactive.

In the case of `CC(C)(C)C(O)C(Oc1ccc(Cl)cc1)n1cncn1` (stereo not given), the compound was classed as inactive. With `COP(=S)(OC)Oc1ccc([N+](=O)[O-])cc1`, the result was inactive. The value for `CCCN(CCOc1c(Cl)cc(Cl)cc1Cl)C(=O)n1ccnc1` was “inactive”. Take `COC(=O)c1ccccc1CS(=O)(=O)NC(=O)Nc1nc(OC)cc(OC)n1`: the compound was called inactive. The value for `COc1cc(OC)nc(NC(=O)NS(=O)(=O)c2cc(NC=O)ccc2C(=O)N(C)C)n1` was “inactive”. For the compound `CC(C)N(C(=O)COc1nnc(C(F)(F)F)s1)c1ccc(F)cc1`, the result was inactive. Regarding `N#CN`, the call was inactive. With `CCCN(CCC)c1c([N+](=O)[O-])cc(C(F)(F)F)cc1[N+](=O)[O-]`, the compound was classed as inactive. In the case of `O=C(O)COc1ccc(Cl)cc1Cl`, the result was inactive.

`O=S1OCC2C(CO1)C1(Cl)C(Cl)=C(Cl)C2(Cl)C1(Cl)Cl` (stereo not given): the compound was called inactive.

`COP(=O)(OC)OC=C(Cl)Cl`: the result was inactive. With `O=C(O)CCCOc1ccc(Cl)cc1Cl`, the call was inactive.

Consider `O=C(NC(=O)c1c(F)cccc1F)Nc1ccc(OC(F)(F)C(F)OC(F)(F)F)c(Cl)c1` (stereo not given), for which the outcome was inactive. Take `Oc1ccc(Cl)cc1Cc1ccccc1`: the compound was classed as inactive. Under `CC1(C)C(C=C(Cl)Cl)C1C(=O)OC(C#N)c1ccc(F)c(Oc2ccccc2)c1` (stereo not given) stands “inactive”; under `CCC(C)(C)C(=O)OC1=C(c2ccc(Cl)cc2Cl)C(=O)OC12CCCCC2`, “inactive”.

On to `CCC(C)Nc1c([N+](=O)[O-])cc(C(C)(C)C)cc1[N+](=O)[O-]` (stereo not given), for which the result was inactive. Under `CNC(=O)/C=C(\C)OP(=O)(OC)OC` stands “inactive”; under `O=C(O)C(F)(F)C(F)(F)C(F)(F)C(F)(F)C(F)(F)C(F)(F)C(F)(F)F`, “inactive”; under `C[C@H]1[C@H](c2ccc(Cl)cc2)SC(=O)N1C(=O)NC1CCCCC1`, “inactive”.

Turning to `ClC1C(Cl)C(Cl)C(Cl)C(Cl)C1Cl` (stereo not given), the outcome was inactive. With `O=[N+]([O-])/N=C1\NCCN1Cc1ccc(Cl)nc1`, the compound was called inactive.

Take `Clc1ccccc1-c1nnc(-c2ccccc2Cl)nn1`: the call was inactive.

For the compound `CC(C)(C)C(O)/C(=C\c1ccc(Cl)cc1Cl)n1cncn1` (stereo not given), the result was inactive. Consider `CC(C)OC(=O)Nc1cccc(Cl)c1`, for which the compound was called inactive. Turning to `CCOc1nc(NC)nc(NC(=O)NS(=O)(=O)c2ccccc2C(=O)OC)n1`, the outcome was inactive.

Turning to `CCN(CC)C(=O)SCc1ccc(Cl)cc1`, the compound was called inactive. Under `CN1CSC(=S)N(C)C1` stands “inactive”.
